Laboratory results taken from PubChem BioAssay (EPA / NIEHS).
Activity calls are given as the source filed them. The calls were made as follows: active = hit-call score of the fitted dose curve at least 0.9, where 1 is the maximum; inactive = score below 0.9.

Legend:
Details in all cases: mRNA level, 48 h; actives raise or lower the signal
[1] = read-out: Insulin Like Growth Factor 1 (IGF1), IGF1 (gene 3479); experiment: LTEA_HepaRG_IGF1: Life Technologies and Expression Analysis (LTEA) Assay for Insulin Like Growth Factor 1 (IGF1) using HepaRG (AID 2283506)
Summary of the method: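 Differentiated human HepaRG cells were dosed for 48 h in serum-free induction medium with 0.5% DMSO, eight half-log concentrations up to 100 uM, in duplicate. IGF1 mRNA was quantified by qRT-PCR normalized to ACTB, GAPDH, POLR2A; bidirectional fitting versus DMSO.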

[2] = read-out: Intercellular Adhesion Molecule 1 (ICAM1), ICAM1 (gene 3383); experiment: LTEA_HepaRG_ICAM1: Life Technologies and Expression Analysis (LTEA) Assay for Intercellular Adhesion Molecule 1 (ICAM1) using HepaRG (AID 2283507)
Summary of the method: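 HepaRG, 48 h exposure, 8-pt half-log series from 100 uM, 0.5% DMSO vehicle, duplicates. Readout: TaqMan qRT-PCR mRNA, housekeeping-normalized (ACTB/GAPDH/POLR2A). Bidirectional curve fit vs DMSO baseline.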

[3] = read-out: Insulin-like growth factor-binding protein 1 (IGFBP1), IGFBP1 (gene 3484); experiment: LTEA_HepaRG_IGFBP1: Life Technologies and Expression Analysis (LTEA) Assay for Insulin-like growth factor-binding protein 1 (IGFBP1) using HepaRG (AID 2283508)
Summary of the method: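 qRT-PCR mRNA read-out (TaqMan, Fluidigm array), normalised to three housekeeping genes; HepaRG cells, 48 h exposure, 8-pt half-log series from 100 uM, 0.5% DMSO vehicle; bidirectional curve fit vs DMSO baseline.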

[4] = read-out: Interleukin 6 Receptor (IL6R), IL6R (gene 3570); experiment: LTEA_HepaRG_IL6R: Life Technologies and Expression Analysis (LTEA) Assay for Interleukin 6 Receptor (IL6R) using HepaRG (AID 2283510)
Summary of the method: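 Differentiated human HepaRG cells, plated 48 h then switched to serum-free induction medium, were dosed in duplicate for 48 h at eight half-log concentrations up to 100 uM in 0.5% DMSO. IL6R mRNA quantified by qRT-PCR, normalized to ACTB/GAPDH/POLR2A; bidirectional fit versus DMSO.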

[5] = read-out: Potassium channel subfamily K member 1 (KCNK1), KCNK1 (gene 3775); experiment: LTEA_HepaRG_KCNK1: Life Technologies and Expression Analysis (LTEA) Assay for Potassium channel subfamily K member 1 (KCNK1) using HepaRG (AID 2283511)
Summary of the method: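 Differentiated human HepaRG cells in serum-free induction medium were exposed in duplicate for 48 h to 8 half-log concentrations up to 100 uM in 0.5% DMSO. KCNK1 mRNA was measured by TaqMan qRT-PCR, normalized to ACTB, GAPDH and POLR2A, and fitted bidirectionally versus DMSO.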

[6] = read-out: Keratin 19 (KRT19), KRT19 (gene 3880); experiment: LTEA_HepaRG_KRT19: Life Technologies and Expression Analysis (LTEA) Assay for Keratin 19 (KRT19) using HepaRG (AID 2283512)
Summary of the method: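 HepaRG, 48 h chemical exposure, 8-pt half-log CRC from 100 uM, 0.5% DMSO vehicle, duplicates. Readout: TaqMan qRT-PCR of KRT19 mRNA, housekeeping-normalized (ACTB/GAPDH/POLR2A). Bidirectional fit vs DMSO baseline.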

[7] = read-out: JUN Transcription Factor, JUN (gene 3725); experiment: LTEA_HepaRG_JUN: Life Technologies and Expression Analysis (LTEA) Assay for JUN Transcription Factor using HepaRG (AID 2283513)
Summary of the method: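 Differentiated HepaRG cells were exposed to chemicals for 48 h in serum-free induction medium, 8 concentrations from 100 uM in half-log steps, 0.5% DMSO vehicle, in duplicate. JUN mRNA was quantified by TaqMan qRT-PCR, normalized to ACTB, GAPDH, POLR2A.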

[8] = read-out: Lipase C (LIPC), LIPC (gene 3990); experiment: LTEA_HepaRG_LIPC: Life Technologies and Expression Analysis (LTEA) Assay for Lipase C (LIPC) using HepaRG (AID 2283514)
Summary of the method: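 Differentiated human HepaRG cells in serum-free induction medium were exposed in duplicate for 48 h to eight concentrations (top 100 uM, half-log steps, 0.5% DMSO). LIPC mRNA was quantified by TaqMan qRT-PCR, normalized to ACTB, GAPDH and POLR2A, with bidirectional fitting versus DMSO.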

[9] = read-out: Lipoprotein lipase (LPL), LPL (gene 4023); experiment: LTEA_HepaRG_LPL: Life Technologies and Expression Analysis (LTEA) Assay for Lipoprotein lipase (LPL) using HepaRG (AID 2283515)
Summary of the method: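 Differentiated human HepaRG cells in serum-free induction medium were exposed in duplicate for 48 h to eight half-log concentrations (top 100 uM) in 0.5% DMSO. LPL mRNA was quantified by TaqMan qRT-PCR, normalized to ACTB, GAPDH and POLR2A.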

[10] = read-out: MicroRNA 122 (MIR122), gene 406906; experiment: LTEA_HepaRG_MIR122: Life Technologies and Expression Analysis (LTEA) Assay for MicroRNA 122 (MIR122) using HepaRG (AID 2283516); also: the transcript read is the microRNA miR-122
Summary of the method: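 Differentiated human HepaRG cells were exposed 48 h in serum-free induction medium to eight half-log concentrations (top 100 uM, 0.5% DMSO). Transcript level was measured by TaqMan qRT-PCR, normalized to ACTB, GAPDH and POLR2A, and fitted bidirectionally versus DMSO.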

[11] = read-out: matrix metalloproteinase-10 (MMP10), MMP10 (gene 4319); experiment: LTEA_HepaRG_MMP10: Life Technologies and Expression Analysis (LTEA) Assay for matrix metalloproteinase-10 (MMP10) using HepaRG (AID 2283517)
Summary of the method: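 HepaRG, collagen I, ~100,000 cells/well; serum-free induction medium; 48 h exposure, duplicate, 8-pt half-log to 100 uM, 0.5% DMSO. Readout: TaqMan qRT-PCR, normalized to ACTB/GAPDH/POLR2A; bidirectional fit vs DMSO.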

MYC, MYC (gene 4609) = experiment: LTEA_HepaRG_MYC: Life Technologies and Expression Analysis (LTEA) Assay for MYC using HepaRG (AID 2283518)
Summary of the method: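 qRT-PCR read-out of MYC transcript (Fluidigm TaqMan, housekeeping-normalized) after 48 h chemical exposure of HepaRG cells; eight concentrations, top 100 uM, half-log steps. Bidirectional curve fitting against 0.5% DMSO vehicle baseline.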

[12] = read-out: matrix metalloproteinase-3 (MMP3), MMP3 (gene 4314); experiment: LTEA_HepaRG_MMP3: Life Technologies and Expression Analysis (LTEA) Assay for matrix metalloproteinase-3 (MMP3) using HepaRG (AID 2283519)
Summary of the method: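 Differentiated human HepaRG cells, plated 48 h on collagen I, were exposed in duplicate for 48 h in serum-free induction medium to eight half-log concentrations up to 100 uM in 0.5% DMSO. MMP3 mRNA was quantified by TaqMan qRT-PCR, normalised to ACTB, GAPDH and POLR2A.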

[13] = read-out: Paternally Expressed 10 (PEG10), PEG10 (gene 23089); experiment: LTEA_HepaRG_PEG10: Life Technologies and Expression Analysis (LTEA) Assay for Paternally Expressed 10 (PEG10) using HepaRG (AID 2283520)
Summary of the method: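 Differentiated HepaRG cells, plated 48 h then switched to serum-free induction medium, were exposed in duplicate for 48 h to eight half-log concentrations topping at 100 uM in 0.5% DMSO. PEG10 mRNA was quantified by TaqMan qRT-PCR, normalised to ACTB, GAPDH and POLR2A.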

[14] = read-out: Protein phosphatase 2A (PPP2R4), PTPA (gene 5524); experiment: LTEA_HepaRG_PPP2R4: Life Technologies and Expression Analysis (LTEA) Assay for Protein phosphatase 2A (PPP2R4) using HepaRG (AID 2283522)
Summary of the method: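 Differentiated HepaRG cells in serum-free induction medium were exposed in duplicate for 48 h to eight concentrations, top 100 uM with half-log dilutions, in 0.5% DMSO. PPP2R4 mRNA was quantified by TaqMan qRT-PCR, normalized to ACTB, GAPDH and POLR2A.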

[15] = read-out: Phosphatase and tensin (PTEN), PTEN (gene 5728); experiment: LTEA_HepaRG_PTEN: Life Technologies and Expression Analysis (LTEA) Assay for Phosphatase and tensin (PTEN) using HepaRG (AID 2283523)
Summary of the method: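 Differentiated human HepaRG cells, plated 48 h then switched to serum-free induction medium, were exposed in duplicate for 48 h to eight half-log concentrations up to 100 uM in 0.5% DMSO. PTEN mRNA measured by TaqMan qRT-PCR, normalized to ACTB/GAPDH/POLR2A, bidirectional fit versus DMSO.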

[16] = read-out: solute carrier (SLC22A1), SLC22A1 (gene 6580); experiment: LTEA_HepaRG_SLC22A1: Life Technologies and Expression Analysis (LTEA) Assay for solute carrier (SLC22A1) using HepaRG (AID 2283524)
Summary of the method: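 Human HepaRG cells were plated 48 h, switched to serum-free induction medium, then exposed in duplicate for 48 h to 8-point half-log series from 100 uM in 0.5% DMSO. SLC22A1 mRNA measured by qRT-PCR, normalized to ACTB/GAPDH/POLR2A, fitted bidirectionally versus DMSO.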

[17] = read-out: Interleukin 6 (IL6), IL6 (gene 3569); experiment: LTEA_HepaRG_IL6: Life Technologies and Expression Analysis (LTEA) Assay for Interleukin 6 (IL6) using HepaRG (AID 2283509)
Summary of the method: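 Differentiated human HepaRG cells, plated 48 h then switched to serum-free induction medium, were exposed in duplicate for 48 h to eight half-log concentrations up to 100 uM in 0.5% DMSO. IL6 mRNA measured by qRT-PCR, normalized to ACTB/GAPDH/POLR2A.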

[18] = read-out: Nuclear factor NF-kappa-B p105 subunit (Homo sapiens) (UniProt P19838); experiment: LTEA_HepaRG_NFKB1: Life Technologies and Expression Analysis (LTEA) Assay for Nuclear Factor Kappa B Subunit 1 (NFKB1) using HepaRG (AID 2283521);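 also: TaqMan qRT-PCR transcript normalised to ACTB GAPDH and POLR2A housekeeping genes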
Summary of the method: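 Differentiated human HepaRG cells were exposed for 48 h in serum-free induction medium to eight concentrations (top 100 uM, half-log steps, 0.5% DMSO), in duplicate. NFKB1 mRNA was measured by TaqMan qRT-PCR, normalized to ACTB/GAPDH/POLR2A, and fitted bidirectionally against DMSO.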

Measured: AC50

Nuclear factor NF-kappa-B p105 subunit (Homo sapiens), sequence (P19838 whole entry, looked up): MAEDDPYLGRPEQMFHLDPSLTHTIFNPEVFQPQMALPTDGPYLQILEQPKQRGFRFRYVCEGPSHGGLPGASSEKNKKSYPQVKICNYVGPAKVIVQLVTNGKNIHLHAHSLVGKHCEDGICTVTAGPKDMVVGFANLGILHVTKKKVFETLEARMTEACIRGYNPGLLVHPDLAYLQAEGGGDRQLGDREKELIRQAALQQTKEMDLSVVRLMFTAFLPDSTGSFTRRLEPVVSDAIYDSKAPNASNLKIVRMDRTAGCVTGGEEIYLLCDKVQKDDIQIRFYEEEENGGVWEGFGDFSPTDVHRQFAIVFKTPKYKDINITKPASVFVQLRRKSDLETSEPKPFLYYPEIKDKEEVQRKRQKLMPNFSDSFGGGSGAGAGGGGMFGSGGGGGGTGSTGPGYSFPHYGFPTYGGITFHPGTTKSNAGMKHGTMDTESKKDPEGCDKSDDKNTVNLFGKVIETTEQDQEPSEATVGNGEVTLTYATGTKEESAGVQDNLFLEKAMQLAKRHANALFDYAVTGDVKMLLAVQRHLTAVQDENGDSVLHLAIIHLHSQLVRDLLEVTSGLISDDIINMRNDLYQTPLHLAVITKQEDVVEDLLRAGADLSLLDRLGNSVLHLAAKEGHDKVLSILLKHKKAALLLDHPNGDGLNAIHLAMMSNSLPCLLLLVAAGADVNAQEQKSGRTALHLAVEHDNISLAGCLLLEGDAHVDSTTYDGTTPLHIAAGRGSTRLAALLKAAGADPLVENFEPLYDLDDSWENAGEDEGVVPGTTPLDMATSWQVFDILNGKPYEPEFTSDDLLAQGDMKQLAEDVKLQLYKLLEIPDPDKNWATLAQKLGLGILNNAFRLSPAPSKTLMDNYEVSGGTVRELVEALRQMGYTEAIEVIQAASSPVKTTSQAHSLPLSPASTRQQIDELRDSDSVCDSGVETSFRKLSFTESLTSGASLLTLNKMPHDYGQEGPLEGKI

CC1(C)C(=O)N(Br)C(=O)N1Br
not listed: [17] | [18]
inactive: all other assays above

Fc1ccccc1[C@@H](F)COC1CCC(Nc2ncnc3[nH]ncc23)CC1 (stereo partly drawn)
active: [1] 50 µM | [2] 50 µM | [3] 63.8 µM | [17] 73.7 µM | [6] 12.6 µM | [8] 50 µM | [10] 56.5 µM | [11] 64.7 µM | MYC, MYC (gene 4609) 34 µM | [13] 35.8 µM | [16] 55.8 µM
inactive: [5] | [7] | [18] | [14] | [15]
